# SENP8 block-1 – SENP8 protease inhibitors, primary screen, biochemical, luminescence. Sentrin-specific protease 8 (Homo sapiens), Q96LD8. purified SENP8, Z-RLRGG-aminoluciferin cleavage. inhibition, % at 10 µM. 330,000 compounds, 1.2% hits. AID 2540, 2010; in the data active = inhibition above about 50%
# SENP8 block-2 – human SENP8 protease inhibitors, primary screen, biochemical, fluorescence, Nedd8 protein substrate, uHTS. recombinant SENP8. 360,000 compounds, 0.64% hits. inhibition, % at 20 µM. Sentrin-specific protease 8 (Homo sapiens), Q96LD8; in the data active = inhibition mostly above about 40%, no sharp cut-off; inactive = mostly below about 27%
# SENP6 block – SENP6 protease inhibitors, primary screen, biochemical, luminescence, uHTS; Sentrin-specific protease 6 (Homo sapiens), Q9GZR1; Recombinant SENP6 catalytic domain, aminoluciferin luminescence; inhibition, % at 10 µM; AID 2599, 2010; 330,000 compounds, 1.8% hits;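 active = inhibition above about 50% at the single tested dose, limit read from the data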;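 also: plate controls were DMSO wells with enzyme for no effect and DMSO wells lacking enzyme for full effect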
# Target sequence (Q9GZR1 628-1112 limits assumed): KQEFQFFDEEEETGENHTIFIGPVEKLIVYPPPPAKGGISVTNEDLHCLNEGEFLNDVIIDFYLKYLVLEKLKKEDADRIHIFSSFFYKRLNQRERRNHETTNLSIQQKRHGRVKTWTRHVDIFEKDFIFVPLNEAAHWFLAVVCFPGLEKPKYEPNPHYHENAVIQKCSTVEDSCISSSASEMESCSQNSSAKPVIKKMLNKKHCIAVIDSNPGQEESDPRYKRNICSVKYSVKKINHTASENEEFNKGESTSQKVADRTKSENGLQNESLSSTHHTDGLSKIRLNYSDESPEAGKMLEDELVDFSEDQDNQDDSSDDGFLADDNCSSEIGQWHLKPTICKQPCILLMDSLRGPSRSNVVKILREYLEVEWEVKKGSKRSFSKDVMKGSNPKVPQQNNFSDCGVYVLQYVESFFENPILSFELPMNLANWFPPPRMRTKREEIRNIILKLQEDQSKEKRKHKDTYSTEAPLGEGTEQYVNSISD
# HSP90 inh – HSP90 inhibitors, primary screen, cell lysate, luminescence; Heat shock protein HSP 90 (rabbit reticulocyte lysate; luciferase refolding); Rabbit reticulocyte lysate, luciferase refolding luminescence, 3 h; inhibition, % at 5.6 µM; 290,000 compounds, 0.91% hits;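 active = inhibition above the screen-wide mean plus 3 SD, computed separately per campaign, cut at about 16% in these data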;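 also: 0% = DMSO wells and 100% = 60 µM geldanamycin wells; inhibitors lower the luminescence because luciferase stays unfolded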
# SENP7 block – SENP7 protease inhibitors, primary screen, biochemical, luminescence, uHTS. AID 434973, 2010. inhibition, % at 5 µM. recombinant SENP7, Z-RLRGG-aminoluciferin luminescence, 40 min. 330,000 compounds, 1.5% hits. Sentrin-specific protease 7 (Homo sapiens), Q9BQF6;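 active = inhibition above about 50% at the single test dose, limit read from the data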;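 also: plate controls were DMSO with enzyme for no effect and no enzyme buffer wells for full effect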
# SENP8 confirm – SENP8 protease inhibitors, retest, confirmation, biochemical, luminescence, single concentration | shares compounds with SENP7 block | Recombinant SENP8, Z-RLRGG-aminoluciferin luminescence, 60 min | inhibition, % at 12.5 µM | 6,200 compounds, 40% hits;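 active = mean inhibition across replicates above about 50%, limit read from the data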
# SENP6 confirm – SENP6 protease inhibitors, confirmation, biochemical, luminescence, single concentration; shares compounds with SENP7 block; recombinant SENP6, Z-RLRGG-aminoluciferin luminescence; inhibition, % at 12.5 µM; 6,200 compounds, 58% hits; AID 488915, 2010
# SENP7 confirm – SENP7 protease inhibitors, retest, confirmation, biochemical, luminescence, single concentration. shares compounds with SENP7 block. recombinant SENP7, Z-RLRGG-aminoluciferin luminescence, 40 min. inhibition, % at 12.5 µM. 6,200 compounds, 69% hits
# Casp3 select – caspase-3 protease inhibitors, confirmation, selectivity assay for SENP inhibitor project, biochemical, single concentration. 6,200 compounds, 60% hits. purified caspase-3, Z-DEVD-aminoluciferin luminescence, 60 min. AID 488918, 2010. inhibition, % at 12.5 µM. shares compounds with SENP7 block;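 active = mean inhibition above about 50%, limit read from the data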;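 also: plate controls were enzyme with DMSO for no effect and wells without caspase-3 for full effect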
# SENP luc ctr – luminescence interference (SENP counter-screen) | shares compounds with SENP7 block | Pre-incubated SENP8/Z-RLRGG-aminoluciferin, luciferase luminescence interference | inhibition, % at 12.5 µM | 6,200 compounds, 39% hits | AID 488919;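 active = mean inhibition above about 50% when retested at one dose, limit read from the data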;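 also: plate controls were DMSO wells with completed reaction for no effect and substrate without enzyme for full effect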
# The depositor's hits bear a star; x = no result shown. Only some compounds are listed: those with a hit (about 2.8% of all), similar ones and a draw of the others.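 The calls were made as follows, unless noted: active = mean inhibition above about 50% in the one-dose retest (limit read from the data); inactive = the rest.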
SMILES,SENP8 block-1,SENP8 block-2,SENP6 block,HSP90 inh,SENP7 block,SENP8 confirm,SENP6 confirm,SENP7 confirm,Casp3 select,SENP luc ctr
CN(C)CCCN(C(=O)COc1ccccc1)c1nc2ccc(F)cc2s1,3,29,-6,-1,9,x,x,x,x,x
Cc1ccc(C(=O)Nc2nnn(C)n2)cc1,-23,11,-28,1,-6,x,x,x,x,x
Cc1ccc(SCc2nc3ccccc3[nH]2)cc1,21,-67,57*,-3,49,51*,47,76*,64*,56*
O=C(Nc1cccc(O)c1)c1cc(-c2ccco2)on1,84*,6,92*,17*,-1,90*,91*,98*,90*,90*
Cc1ccc(N/C=C/C(=O)c2ccco2)c(O)c1,47,-72,14,3,56*,55*,53*,84*,62*,5
CCCc1cc(=O)oc2cc(OCC(=O)N3CCC(C(N)=O)CC3)ccc12,5,-101,-9,-5,6,x,x,x,x,x
CC1CCN(C(=O)c2ccc3c(c2)C(=O)c2ccccc2-3)CC1,x,16,x,x,x,x,x,x,x,x
O=C(O)c1cc2nc3c(c(C(F)(F)F)n2n1)CCc1ccccc1-3,3,-50,72*,-1,6,-21,-14,-8,-7,-5
CCOCC(=O)Nc1nc2ccc(C)cc2s1,42,9,49,5,60*,30,31,75*,72*,55*
C=C(C)c1sc(-c2ccccc2)nc1C,0,x,11,x,-6,x,x,x,x,x
O=C(Nc1ccc(Cl)c(Cl)c1)c1ccc2c(c1)OCO2,77*,17,80*,4,72*,19,77*,96*,65*,9
Cc1nccc(-c2cc(-c3ccc(Cl)cc3Cl)no2)n1,84*,0,89*,6,88*,73*,77*,94*,84*,20
CC(C)(C)c1ccc(/C=C/C(=O)Nc2cccnc2)cc1,76*,18,85*,-4,83*,10,80*,95*,59*,55*
Cc1cccc(C(=O)Nc2scc(-c3ccc(Br)cc3)c2C(=O)O)c1,72*,-28,39,x,7,21,54*,28,24,10
COC(=O)c1ccc(/C(O)=C(\C#N)c2nc3ccccc3s2)cc1,88*,6,91*,-5,-11,11,38,23,26,2
CCOC(=O)/C=C/c1ccc2oc3ccccc3c(=O)c2c1,83*,-30,94*,-3,92*,-1,4,60*,3,2
COCCNc1nc(Oc2ccccc2)c2sccc2n1,x,-121,x,x,x,x,x,x,x,x
COC(=O)N/N=C/c1cc(Cl)c(OCc2ccc(F)cc2)c(OC)c1,-4,13,10,4,-1,x,x,x,x,x
Cc1cc(NC2CCCC2)n2nc(C)c(-c3ccccc3)c2n1,4,-276,-5,0,1,x,x,x,x,x
COc1ccc(NCc2ccc3c(c2)OCO3)cc1Cl,-3,10,11,-2,1,x,x,x,x,x
Nc1c(-c2ccccc2)cnn1-c1ccccc1,70*,11,79*,0,83*,75*,72*,94*,88*,78*

# High-throughput results as filed in PubChem.
